A selection: hits, their analogues and other compounds. The true share with any hit is near 31%.
PLAP act: activates human placental alkaline phosphatase; P05187; purified PLAP enzyme, luminescent substrate read-out; stronger effect = higher value; activation fold at 20 µM; 1.2% of 96,000 active; in the data active = activation fold above about 2
Target sequence (P05187 whole entry, looked up): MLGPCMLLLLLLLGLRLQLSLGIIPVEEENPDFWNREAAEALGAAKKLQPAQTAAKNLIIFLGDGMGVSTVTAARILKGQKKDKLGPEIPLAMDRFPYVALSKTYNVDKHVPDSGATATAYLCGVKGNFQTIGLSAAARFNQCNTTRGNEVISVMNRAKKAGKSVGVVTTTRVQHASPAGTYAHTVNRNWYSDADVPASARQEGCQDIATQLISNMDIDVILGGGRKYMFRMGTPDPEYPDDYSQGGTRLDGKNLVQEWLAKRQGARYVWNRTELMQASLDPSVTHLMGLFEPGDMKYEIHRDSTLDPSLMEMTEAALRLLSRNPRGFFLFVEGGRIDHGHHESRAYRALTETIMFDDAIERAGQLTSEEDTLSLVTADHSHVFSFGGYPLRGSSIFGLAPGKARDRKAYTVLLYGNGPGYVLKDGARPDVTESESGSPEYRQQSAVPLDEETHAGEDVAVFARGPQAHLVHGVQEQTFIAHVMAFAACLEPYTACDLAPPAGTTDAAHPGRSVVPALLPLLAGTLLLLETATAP
CYP2C9 activ: increases human cytochrome P450 2C9 activity. P11712. recombinant CYP2C9, luciferin-H conversion, luminescence; stronger effect = higher value; factor 1 = untreated enzyme, 0 = blocked. activation factor at 5 µM. 1.4% of 96,000 active;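 active = activation factor of 2 or more for CYP2C9 at a 5 µM dose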;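 also: 0 = sulfaphenazole-blocked wells and 1 = vehicle-only wells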
CYP2C19 activ: activators of human cytochrome P450 2C19; P33261; recombinant CYP2C19, luciferin-H EGE luminescence; stronger effect = higher value; 0 = fully inhibited enzyme, 1 = untreated enzyme; activation factor at 5 µM; 96,000 tested, under 10 active; AID 1025;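 active = activation factor of at least 2 at 5 µM in the primary screen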;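 also: 0 = wells with 2.5 mM tranylcypromine and 1 = vehicle-only wells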
CYP2C19 inh: human CYP2C19 inhibition. P33261. CYP2C19 Supersomes, luciferin-H EGE luminescence, 30 min. inhibition, % at 5 µM. 21% of 96,000 active;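 active = CYP2C19 inhibition above a set limit at 5 µM in the primary screen, cut at about 50% in these data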;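 also: plate controls were negative control wells for no effect and 2.5 mM tranylcypromine positive control for full effect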
CYP2C9 inhib: blocks human cytochrome P450 2C9. CYP2C9 Supersomes, luciferin-H conversion, luminescence. inhibition, % at 5 µM. 20% of 96,000 active. AID 777;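 active = blocking of liver enzyme CYP2C9 beyond about 50% at 5 µM, limit read from the data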
Numbers without * were called inactive.

SMILES | PLAP act | CYP2C9 activ | CYP2C19 activ | CYP2C19 inh | CYP2C9 inhib
COc1ccccc1S(=O)(=O)Cc1ccc(C(=O)N2CCN(c3ccccc3)CC2)o1 | 1.5 | 0.8 | 0.8 | 24 | 22
O=C(C1CCC(CNS(=O)(=O)c2cccc3cccnc23)CC1)N1CCc2ccccc21 (stereo unspecified) | 1.4 | 0.9 | 0.2 | 80* | 12
CC(CNCc1ccc2c(c1)OCO2)NCc1ccc2c(c1)OCO2 (stereo unspecified) | 1.2 | 0.9 | 0.3 | 67* | 6
Cc1noc(C)c1S(=O)(=O)N1CCCC(C(=O)NCCc2ccc(Cl)cc2)C1 (stereo unspecified) | 0.8 | 0.6 | 0.3 | 69* | 44
CCC(C)[C@H](NC(=O)NCC1CCCO1)C(=O)OC (stereo partly specified) | 1.1 | 1.1 | 1.1 | -14 | -12
CN(C)CC(=O)c1ccc(-c2ccccc2)cc1 | 1 | 1 | 1 | -2 | 2
O=c1c2ccccc2c2ccccc2c(=O)n1Cc1cccnc1 | 1 | 0.8 | 0.6 | 37 | 20
COc1ccc(NC(=O)CNS(=O)(=O)c2cccc3nonc23)c(OC)c1 | 0.9 | 0.3 | 0.3 | 72* | 74*
O=C(O)c1cccc(N2C(=O)c3cccnc3C2=O)c1 | 1 | 0.8 | 1 | -5 | 21
Cc1ccc(NC(=O)C2CCCN(S(=O)(=O)c3c(C)noc3/C=C/N(C)C)C2)cc1F (stereo unspecified) | 1 | 0.9 | 1 | 0 | 15
CCOC(=O)N1CCC(N2Cc3cccc(C(=O)NC(C)c4ccc5c(c4)OCCO5)c3C2=O)CC1 (stereo unspecified) | 1.6 | 0 | 0.2 | 82* | 98*
COC(=O)C1C(=O)c2c([nH]c(C(=O)OCC3CCCO3)c2C)CC1C (stereo unspecified) | 1 | 0.5 | 0.9 | 12 | 54*
O=C(c1ccccc1)N1CCCC(c2nc3c(nnn3Cc3ccccc3)c(=O)[nH]2)C1 (stereo unspecified) | 1.3 | 0.2 | 0.8 | 24 | 78*
CCc1cc2c(C)cc(=O)oc2cc1OC(=O)C1CCCN1C(=O)OC(C)(C)C (stereo unspecified) | 1.5 | 0.6 | 0.7 | 30 | 39
CCN(CC)C(=O)C1CCCN(Cc2ccc(OC)c(C)c2)C1 (stereo unspecified) | 1.2 | 1.1 | 0.8 | 19 | -12
COC(=O)c1ccc(CSc2nnc(Nc3ccc(C)cc3)s2)o1 | 0.9 | 0.7 | 0.8 | 24 | 26
Cc1sc2ncnc(SCC(=O)NC(=O)NCc3ccco3)c2c1C | 1.3 | 1 | 1.1 | -10 | -2
Cc1onc(-c2ccccc2Cl)c1C(=O)NCC1CCCO1 (stereo unspecified) | 1.1 | 0.9 | 0.6 | 39 | 10
CN(C)c1nn(C(=O)Nc2cccc(C(F)(F)F)c2)cc1-c1ccccc1 | 0.9 | 1.2 | 0.9 | 8 | -16
CCc1nc2ccc(C)cc2c(C(=O)Oc2cccc3cccnc23)c1C | 1.3 | 0.5 | 1.1 | -10 | 51*
N#CCCNc1ccc(OCCC#N)cc1 | 1 | 0.6 | 1.1 | -7 | 39
CC(C)(C)NC(=O)CSc1nc2ccc(NC(=O)CSc3nnnn3Cc3ccccc3)cc2s1 | 1.4 | 0.5 | 0.5 | 52* | 49
Cc1nc(N2CCN(S(=O)(=O)c3cccc4nonc34)CC2)c2c3c(sc2n1)CCCC3 | 1.6 | 0.5 | 0.7 | 26 | 46
COC(=O)c1sc2ccccc2c1N | 1.1 | 1 | 0.9 | 14 | 5
Cc1nc(SCC(=O)NCc2ccco2)c2c(C)c(C)sc2n1 | 0.8 | 0.8 | 0.8 | 23 | 20
SMILES | PLAP act | CYP2C9 activ | CYP2C19 activ | CYP2C19 inh | CYP2C9 inhib
C/C(=N\NC(=O)C(C)Oc1ccc([N+](=O)[O-])cc1)c1ccccn1 (stereo unspecified) | 1.4 | 1.3 | 0.3 | 68* | -31
Cn1ccnc1C(O)c1ccc(OCc2ccccc2)cc1 (stereo unspecified) | 1.6 | 0.9 | 0.5 | 51* | 14
Cc1ccc(CC2CC(=O)N(Cc3ccco3)C2=O)cc1 (stereo unspecified) | 1.6 | 0.4 | 0.1 | 88* | 55*
O=C(O)CCSCCC(=O)O | 1.1 | 1.3 | 1.2 | -19 | -28
COc1ccc(S(=O)(=O)N(C)c2ccc(C(N)=O)cc2)cc1 | 1.4 | 0.5 | 0.6 | 44 | 50
Cc1cc(C)n2c(Nc3ccc4c(c3)OCCO4)c(-c3ccccc3)nc2n1 | 1.6 | 0.2 | 0.6 | 36 | 76*
COc1ccc(-n2c(SCC(N)=O)nc3sc4c(c3c2=O)CCN(C)C4)cc1 | 1.2 | 0.7 | 0.3 | 73* | 33
C#CCSc1nnc(-c2ccccc2)c(=O)[nH]1 | 1 | 0.4 | 0.9 | 6 | 56*
Cc1ccc(Cn2ncn3c(cc4ccccc43)c2=O)cc1 | 0.9 | 0.9 | 1.1 | -8 | 14
CCc1c(C)nc(N)n2c(SCC(=O)N3CCN(c4ccccc4F)CC3)nnc12 | 0.9 | 1 | 1 | -4 | 4
O=C1c2ccccc2C(=O)N1Cc1nc(-c2ccccc2)no1 | 0.9 | 0.9 | 0.5 | 49 | 14
Cc1c(NC(=O)C(C)Sc2n[nH]c(N)n2)c(=O)n(-c2ccccc2)n1C (stereo unspecified) | 1 | 1.1 | 1.1 | -6 | -12
COc1ccc(C2C(C(=O)Nc3cc(C)on3)c3ccccc3C(=O)N2C)cc1 (stereo unspecified) | 1.1 | 0.3 | 0.8 | 22 | 69*
COc1ccc(OC)c2sc(NC(=O)C(C)C)nc12 | 1.4 | 0.3 | 0.5 | 46 | 70*
O=C(NCc1cccnc1)c1ccc(NC(=O)c2ccco2)cc1 | 0.9 | 0.7 | 1.1 | -6 | 32
CC(=O)Nc1nc2ccccc2n1Cc1ccccc1C | 1.8 | 0.9 | 0.2 | 82* | 13
COc1ccc(S(=O)(=O)Nc2ccc(N(C)C(C)=O)cc2)cc1 | 1.2 | 0.2 | 0.1 | 93* | 83*
CCCCN(CCCC)S(=O)(=O)c1ccc2oc(C(=O)N3CCOCC3)c(C)c2c1 | 1.3 | 0.5 | 0.8 | 21 | 49
N#CC1=C(N)OC2=C(CC/C2=C\c2ccccc2)C1c1ccccc1 (stereo unspecified) | 1 | 0.3 | 0.7 | 26 | 70*
COc1ccc(NC(=O)C(NC(C)=O)C(=O)NCc2ccccc2OC)cc1 (stereo unspecified) | 1 | 0.8 | 0.8 | 15 | 23
O=C(Nc1ccc(F)c(Cl)c1)c1ccc2c(=O)n3c(nc2c1)CCCCC3 | 0.9 | 0.9 | 1 | 3 | 8
COc1ccc(C)cc1NC(=O)CN1CCN(S(=O)(=O)c2ccc(C(C)C)cc2)CC1 | 0.8 | 0.1 | 0.1 | 86* | 88*
COCC(=O)Nc1ccc(S(=O)(=O)Nc2cc(C)nc(C)n2)cc1 | 1.3 | 1 | 1 | -1 | -3
CC(C)c1ccc(C2NC(=O)NC3=C2CCc2ccccc23)cc1 (stereo unspecified) | 1 | 0.8 | 0.7 | 26 | 22
O=C(c1c(Cl)cccc1Cl)N1CCN(c2ccccn2)CC1 | 0.9 | 0.4 | 0.6 | 37 | 63*
O=C(CCN1CCc2ccccc2CC1)c1ccc2c(c1)OCCO2 | 1.4 | 0.3 | 0.4 | 55* | 71*
COc1ccccc1NC(=O)Nc1ncccc1C | 1 | 1.2 | 0.9 | 6 | -18

Screening data as filed in PubChem.
